This is an account of results in PubChem BioAssay.

Test [1] is described as follows: HepG2 liver cancer cell viability effects, profiling panel, resazurin fluorescence, 24 h, PK04 Diversity Set (AID 1172). The settings on record: higher = more signal.
Test [2] can be described thus: basal S. cerevisiae growth modulation, no modifier, primary screen, OD600, strain BY4716, 24 h, basal condition (AID 1173). The conditions noted are these: OD600, 24 h, higher = more signal, called active from +8 up or from −8 down.
The nature of test [3]: MM1S myeloma cell viability, profiling panel, resazurin fluorescence, basal, 24 h, PK04 Diversity Set (AID 1174).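 Further: MM1S multiple myeloma cell line.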 The settings on record: higher = more signal, called active from +8 up or from −8 down.
The target of test [4] is Dihydroorotate dehydrogenase (quinone), mitochondrial (Plasmodium falciparum (isolate 3D7)) (UniProt Q08210). The experiment in a line: PfDHODH enzyme inhibitors, primary screen, biochemical, C-terminal His tag, absorbance 600 nm (AID 1175).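 Further: recombinant parasite enzyme with a five histidine tag at its C terminus.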 The settings on record: DCIP absorbance 600 nm, higher = more signal, called active from +8 up or from −8 down.
Chain of Dihydroorotate dehydrogenase (quinone), mitochondrial (Plasmodium falciparum (isolate 3D7)) (Q08210 whole entry, looked up): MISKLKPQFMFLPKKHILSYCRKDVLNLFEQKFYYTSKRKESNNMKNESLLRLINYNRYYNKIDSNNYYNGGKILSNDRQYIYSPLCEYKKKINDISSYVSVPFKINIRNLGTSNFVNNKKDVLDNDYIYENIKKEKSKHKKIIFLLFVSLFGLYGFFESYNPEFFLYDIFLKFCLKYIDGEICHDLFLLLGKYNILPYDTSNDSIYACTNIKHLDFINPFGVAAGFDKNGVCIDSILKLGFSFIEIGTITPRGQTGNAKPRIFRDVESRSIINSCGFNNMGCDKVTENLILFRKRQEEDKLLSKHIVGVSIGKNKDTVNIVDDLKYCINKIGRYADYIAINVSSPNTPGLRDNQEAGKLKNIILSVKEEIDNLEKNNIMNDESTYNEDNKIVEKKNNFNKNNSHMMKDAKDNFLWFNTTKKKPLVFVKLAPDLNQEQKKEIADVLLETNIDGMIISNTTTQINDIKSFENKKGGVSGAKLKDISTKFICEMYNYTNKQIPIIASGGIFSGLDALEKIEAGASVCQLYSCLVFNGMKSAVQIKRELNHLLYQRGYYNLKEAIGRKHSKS
A short description of test [5]: P. aeruginosa biofilm formation inhibitors, primary screen, strain PAO1, LB-PBS medium, absorbance 600 nm (AID 1176). The settings on record: P. aeruginosa PAO1 growth/biofilm, A600, 12 h; higher = more signal.
Test [6] is described as follows: S. cerevisiae RM11-1a growth modifiers, primary screen, strain RM11-1a, OD600, basal, 24 h (AID 1177).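 Further: cultures grown under basal conditions with no added stressor.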 The settings on record: OD600, 24 h, higher = more signal, called active from +8 up or from −8 down.
A short description of test [7]: E. coli acrAB mutant growth effects, primary screen, E. coli filamentation inducers, strain DRC39, OD650, 24 h (AID 1178).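 Further: growth measured as culture turbidity by optical density at 650 nm.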 The settings on record: higher = more signal, called active from +8 up or from −8 down.
Test [8] in a line: E. coli acrAB mutant growth effects, primary screen, E. coli filamentation inducers, strain DRC39, OD650, 48 h (AID 1179).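 Further: screen aims at cell division blockers that make cells filament.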 The conditions noted are these: E. coli DRC39 delta-acrAB growth, higher = more signal, called active from +8 up or from −8 down.
A short description of test [9]: RPMI8226 myeloma cell viability, profiling panel, resazurin fluorescence, basal, 24 h, PK04 Diversity Set (AID 1180).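 Further: RPMI8826 multiple myeloma cell line at 5000 cells per well.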 The conditions noted are these: higher = more signal.
The target in test [10] is E3 ubiquitin-protein ligase XIAP (Homo sapiens) (UniProt P98170). Briefly: XIAP binders, primary screen, biophysical, small-molecule microarray, fluorescence 635 nm (AID 1181).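 Further: score merges 667 nm emission and signal to noise over triplicate slides.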 The conditions noted are these: small-molecule microarray binding, higher = more signal.
Chain of E3 ubiquitin-protein ligase XIAP (Homo sapiens) (P98170 whole entry, looked up): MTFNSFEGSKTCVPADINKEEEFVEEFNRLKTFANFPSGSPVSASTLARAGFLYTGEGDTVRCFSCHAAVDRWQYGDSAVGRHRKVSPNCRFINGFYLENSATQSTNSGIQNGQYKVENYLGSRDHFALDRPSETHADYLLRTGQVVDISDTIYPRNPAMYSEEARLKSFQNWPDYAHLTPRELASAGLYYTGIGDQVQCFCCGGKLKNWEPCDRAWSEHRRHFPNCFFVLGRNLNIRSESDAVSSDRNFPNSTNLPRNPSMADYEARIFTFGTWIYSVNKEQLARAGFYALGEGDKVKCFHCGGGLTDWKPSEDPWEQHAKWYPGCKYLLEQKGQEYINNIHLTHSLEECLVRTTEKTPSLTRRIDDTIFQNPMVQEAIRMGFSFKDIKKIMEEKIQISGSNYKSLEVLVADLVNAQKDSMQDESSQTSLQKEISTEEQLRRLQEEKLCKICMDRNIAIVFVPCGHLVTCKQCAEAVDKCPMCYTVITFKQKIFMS
The test system of test [11] is XIP peptide (Xip251-270) binding. Briefly: small-molecule binders of XIP peptide, primary screen, biochemical, small-molecule microarray, fluorescence 635/667 nm, 0.1 µg/mL protein (AID 1182). The conditions noted are these: fluorescent protein binding, 635 nm, higher = more signal, called active from +8 up or from −8 down.
The subject of test [12] is XIP peptide (Xip251-270). Briefly: small-molecule binders of XIP peptide, primary screen, biochemical, small-molecule microarray, fluorescence 635/667 nm, 0.5 µg/mL protein (AID 1183). The settings on record: small-molecule microarray binding, fluorescence 635 nm; higher = more signal.
Test [13] can be described thus: Plasmodium falciparum growth inhibition, primary screen, strain 3D7, DAPI fluorescence, 100 nL (AID 1184).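 Further: parasites grown inside human red blood cells in medium with human serum.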 The conditions noted are these: P. falciparum 3D7 growth, 3 d, higher = more signal.
The target of test [14] is Homeobox protein Hox-A13 (Mus musculus) (UniProt Q62424). Briefly: inhibitors of HoxA13-DNA binding, primary screen, biochemical, fluorescence polarization, labeled oligonucleotide (AID 1185). The conditions noted are these: 15 min, higher = more signal, called active from +8 up or from −8 down.
Chain of Homeobox protein Hox-A13 (Mus musculus) (Q62424 whole entry, looked up): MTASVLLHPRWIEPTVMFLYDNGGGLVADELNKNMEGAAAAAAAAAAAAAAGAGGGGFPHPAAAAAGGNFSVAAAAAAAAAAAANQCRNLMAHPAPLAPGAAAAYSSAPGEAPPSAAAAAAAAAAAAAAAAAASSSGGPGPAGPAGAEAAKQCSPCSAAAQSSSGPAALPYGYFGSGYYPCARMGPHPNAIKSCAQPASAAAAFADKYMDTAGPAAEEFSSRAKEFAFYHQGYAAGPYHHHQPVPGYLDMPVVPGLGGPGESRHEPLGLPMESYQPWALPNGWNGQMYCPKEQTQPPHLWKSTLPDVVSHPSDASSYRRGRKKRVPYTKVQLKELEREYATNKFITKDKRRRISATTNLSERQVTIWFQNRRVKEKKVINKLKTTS
Test [15] can be described thus: inhibitors of hydroxyurea-induced Chk1 phosphorylation, primary screen, imaging, HeLa, phospho-Chk1 antibody, percent positive cells (AID 1186). The conditions noted are these: hydroxyurea-induced phospho-Chk1 immunofluorescence imaging, higher = more signal.
Test [16] is described as follows: inhibitors of hydroxyurea-induced Chk1 phosphorylation, primary screen, imaging, HeLa, phospho-Chk1 nuclear intensity (AID 1187). The settings on record: hydroxyurea-induced phospho-Chk1 immunofluorescence imaging, higher = more signal.

Active and inactive are the calls of the source. Unless noted, how the calls were made is not given here.

Regarding `CCCCN1CC=CC23O[C@@H]4/C=C\CCC(C)OC(=O)C4[C@H]2C(=O)N(CCCO)[C@@H]3C1=O` (some centres undefined), the z-score is 0.0917 in test [1]; 1.04 (inactive) in test [2]; 0.0853 (inactive) in [3]; -0.112 (inactive) in test [5]; 0.487 (inactive) in test [6]; 0.0475 (inactive) in test [7]. For the same compound, the z-score in [8] is -0.154 (inactive); in [9], 0.79; in [13] it was 0.544; in test [14] it was -3.97 (inactive); in [15], 0.331 (inactive); in test [16] it was -0.112 (inactive). The composite z-score is -0.0558 (inactive) in test [4], -0.267 in [10], -0.571 (inactive) in test [11] and 0.214 in test [12].
Consider `COC(=O)[C@@]1(Cc2ccccc2)[C@H]2c3cc(C(=O)N(C)C)n(Cc4ccc(C)o4)c3C[C@H]2CN1C(=O)c1ccccc1`, for which the z-score in test [1] was -0.98; in test [2] it was 1.51 (inactive); in test [3], -3.41 (inactive); in [5], 3.55 (inactive); in test [6], 1.25 (inactive); in test [7], -0.513 (inactive). Further, the z-score in test [8] is -1.08 (inactive); in [9], -3.13; in test [13] it was -1.81; in [14] it was 0.0385 (inactive); in test [15] it was 1.19 (inactive); in test [16], 0.841 (inactive). Further, the composite z-score is -2.93 (inactive) in test [4], 0.696 in test [10], 0.681 (inactive) in [11] and -0.523 in [12].
Regarding `CC[C@@H]1C=C(C(=O)O)[C@H](c2ccccc2)N1S(=O)(=O)c1ccc(C)cc1`, the z-score in test [1] is -0.791; in [2], 0.34 (inactive); in [3], -1.17 (inactive); in test [5], 0.16 (inactive); in test [6], -1.02 (inactive); in [7] it was -0.666 (inactive). The z-score in test [8] was -0.135 (inactive); in test [9], -1.54; in test [13] it was 1.78; in test [14], -3.56 (inactive); in test [15], 0.504 (inactive); in test [16], 0.227 (inactive). Also, the composite z-score in test [4] is -0.95 (inactive); in test [10], -0.0663; in [11], 0.336 (inactive); in test [12] it was 0.504.
Regarding `O=C1OCCC=C[C@H]2OC34C=CCN(c5ccc6ccccc6c5)C(=O)[C@H]3N(CCCO)C(=O)[C@@H]4C12` (some centres undefined), the z-score was -0.0412 in [1]; -0.129 (inactive) in test [2]; -0.284 (inactive) in test [3]; -0.385 (inactive) in test [5]; 0.393 (inactive) in [6]; -0.127 (inactive) in test [7]. In addition, the z-score was -0.611 (inactive) in [8]; -0.496 in [9]; -1.83 in test [13]; -2.31 (inactive) in test [14]; -0.292 (inactive) in [15]; -0.64 (inactive) in test [16]. The composite z-score in [4] is -0.286 (inactive); in [10], 0.158; in [11], -0.725 (inactive); in test [12], -0.617.
`COc1ccc(C#Cc2ccc3c(c2)[C@]2(C(=O)N3)[C@H](c3ccc(O)cc3)N3[C@H](c4ccccc4)[C@H](c4ccccc4)OC(=O)[C@H]3[C@@H]2C(=O)Nc2nc3ccccc3s2)cc1`: the z-score in test [1] is -1.11; in [2], -0.155 (inactive); in test [3], 0.415 (inactive); in test [5] it was 1.21 (inactive); in test [6], 1.2 (inactive); in test [7] it was 0.198 (inactive). Besides, the z-score in [8] is 0.0227 (inactive); in test [9], 1.07; in test [13], -1.31; in [14], -0.76 (inactive); in [15] it was 0.372 (inactive); in test [16], 0.669 (inactive). The composite z-score was -15.8 (active) in test [4], 0.289 in [10], -0.52 (inactive) in test [11] and 0.77 in test [12].
As for `CCOC(=O)[C@@H]1CCCCN1C(=O)C(=O)OC`, the z-score in [1] was -0.165; in test [2], 0.016 (inactive); in [3] it was -0.05 (inactive); in [5], -0.255 (inactive); in test [6] it was 0.245 (inactive); in [7], -0.26 (inactive). The z-score is -0.253 (inactive) in [8]; -0.64 in [9]; 1.99 in test [13]; 0.731 (inactive) in test [14]; 0.284 (inactive) in [15]; -0.0933 (inactive) in test [16]. For the same compound, the composite z-score in test [4] was 0.0044 (inactive); in test [10], 0.269; in test [11], 0.636 (inactive); in [12], 0.271.
Consider `O=C1N(Cc2ccccc2)c2ccccc2C[C@]12N=C(c1ccc(OCCCO)cc1)O[C@@H]2c1ccccc1`, for which the z-score in test [1] is -0.658; in test [2], 0.0989 (inactive); in [3] it was -2.55 (inactive); in test [5], 1.58 (inactive); in test [6], 1.29 (inactive); in test [7], 0.223 (inactive). Also, the z-score in [8] was -0.2 (inactive); in test [9], -2.6; in [13], -2.37; in [14], -3.59 (inactive); in test [15], -0.0747 (inactive); in test [16] it was -0.154 (inactive). Also, the composite z-score in [4] was 0.581 (inactive); in test [10], -0.135; in test [11], -0.12 (inactive); in test [12] it was 0.59.
For the compound `NC(=O)NCC#Cc1ccc2c(c1)[C@]1(C(=O)N2)[C@H](C(=O)N2CCN(c3ncccn3)CC2)[C@H]2C(=O)O[C@H](c3ccccc3)[C@H](c3ccccc3)N2[C@@H]1c1ccc(O)cc1`, the z-score in [1] was -0.727; in [2] it was 1.14 (inactive); in [3], -0.234 (inactive); in test [5], 1.16 (inactive); in [6], 0.939 (inactive); in [7] it was -0.192 (inactive). Further, the z-score in test [8] was -0.15 (inactive); in [9] it was -1.36; in test [13], 1.79; in test [14] it was -1.83 (inactive); in [15], 0.161 (inactive); in [16], 0.359 (inactive). Besides, the composite z-score in [4] is -2.21 (inactive); in [10], -0.0577; in test [11] it was -0.0728 (inactive); in test [12] it was 0.58.
On to `O=C1O[C@@H](c2ccccc2)[C@@H](c2ccccc2)N2[C@@H](c3ccc(OCCO)cc3)[C@]3(C(=O)Nc4ccc(C#CC5=CCCCC5)cc43)[C@@H](C(=O)NC[C@H](O)c3ccccc3)[C@H]12`, for which the z-score in test [1] is -0.661; in [2], 1.49 (inactive); in [3], -1.94 (inactive); in test [5], 3.14 (inactive); in [6], 2.72 (inactive); in test [7], -0.107 (inactive). Further, the z-score in [8] was -0.245 (inactive); in [9], -3.11; in test [13] it was -1.35; in test [14], 3.28 (inactive); in test [15] it was 0.27 (inactive); in test [16], 0.433 (inactive). The composite z-score in test [4] was -0.729 (inactive); in [10] it was -0.118; in [11] it was 0.127 (inactive); in test [12], 0.693.
